# Laboratory results taken from the supplement of paper PMC6555819.
# Key:
# Experiment in all cases: PBM binding z-score (relative to random genomic background probes); higher = stronger binding; sequences stand for … in GC…GCGATTGACAGCGTAGAATGAAGG
# [1] = system: PPARg:RXRa DBDmut IVT, anti-RXR (DBD mutation: RXRa K156A/R161A, NR concentration 270 nM, RXRa partner concentration 90 nM)
# Summary of the method: (§1)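 Custom Agilent 4×180K protein-binding microarrays carried double-stranded probes. Their 34-nt variable regions held direct-repeat seeds, single-nucleotide variants, half-site ablations and random human genomic background sequences. Arrays were incubated 1 h with ligand-free nuclear receptor dimers in PBS pH 7.4, 2% milk, 0.02% Triton X-100, 1 mM DTT, 0.2 mg/mL BSA and 0.4 mg/ml salmon testes DNA. Antibodies against each partner (one per run) detected binding, and scanned fluorescence was regression-normalized. Binding z-scores use random background probes as reference.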
# [2] = system: PPARg:RXRa IVT, anti-PPARg (NR concentration 270 nM, RXRa partner concentration 90 nM)
# Summary of the method: as §1
# [3] = system: PPARg DBDmut:RXRa IVT, anti-PPARg (DBD mutation: PPARg1 K132A/R137A, NR concentration 270 nM, RXRa partner concentration 90 nM)
# Summary of the method: as §1
# [4] = system: PPARg DBDmut IVT, anti-PPARg (DBD mutation: PPARg1 K132A/R137A, NR concentration 270 nM)
# Summary of the method: as §1
# [5] = system: PPARg homodimer (NR concentration 180 nM)
# Summary of the method: as §1
# [6] = system: PXR:RXRa (NR concentration 270 nM, RXRa partner concentration 90 nM)
# Summary of the method: as §1
# [7] = system: PXR homodimer (NR concentration 270 nM)
# Summary of the method: as §1
# [8] = system: RARa:RXR (NR concentration 270 nM, RXRa partner concentration 90 nM)
# Summary of the method: as §1
# [9] = system: RARa homodimer (NR concentration 270 nM)
# Summary of the method: as §1
# [10] = system: RARb:RXRa (NR concentration 270 nM, RXRa partner concentration 90 nM)
# Summary of the method: as §1
Sequence,PBM binding z-score [1],PBM binding z-score [2],PBM binding z-score [3],PBM binding z-score [4],PBM binding z-score [5],PBM binding z-score [6],PBM binding z-score [7],PBM binding z-score [8],PBM binding z-score [9],PBM binding z-score [10]
CAAATTAGGTCACGAAAGGTCAAAGTCGAATGAC,8.68,8.9,4.28,2.39,5.32,7.26,2.64,7.69,3.07,5.8
TTACCAAGGTGAGCTGATGTCGTTGATCCAACTC,1.17,1.55,-0.517,0.259,-0.264,0.24,-0.552,0.2,-0.759,0.933
CCTACCGGGCCAAAGGTCATTGATTCCAATGCTC,0.996,4.7,-0.596,-1.68,3.08,5.32,1.52,6.45,0.836,4.35
AATACAGGGTAATCGTAGGCCAGAGTACGCACAG,2.12,2.19,0.939,0.00215,-0.0424,0.0668,0.0801,0.578,0.101,0.525
AGTCAAAGTTCGGGACGAGGTAACGTAAAGCACG,-0.421,0.748,0.226,-0.0246,0.441,0.716,0.0422,0.869,-0.0634,1.86
GTAGCAAGGTGAATAGGTCGTTGATGAGTAGGCG,1.19,1.9,-0.625,-1.04,0.211,0.451,-0.13,1.08,-0.0167,1.74
TCATATAGGTAAACAGGTGAAAGACCGTAAGTTA,4.76,4.63,1.09,1.03,1.16,0.687,0.35,1.22,1.07,0.77
CCAGACAGGTGAGAAGTTAACTCAGCCTCGATTA,0.968,0.347,-0.638,-0.46,0.326,-0.109,0.36,0.0412,0.721,0.4
CCTACTCGGCCACGAAAGGTCATTGATTCAGTGA,2.57,2.28,-0.0183,-0.203,3.66,5.12,1.83,5.43,1.61,4.03
GGTATTAGTTGAAAGGGCAACCGAATGATTCTCG,0.803,1.67,1.15,0.67,2.69,1.23,1.44,1.88,2.51,2.42
CGAACTAGGTCATCCAGGACAGTGGATACATTGA,7.91,7.98,1.6,0.738,2.41,1.89,1.23,2.52,1.24,4.03
GTACCGAGGTGAATAGGTCGTTGATGAGTAGGCG,1.68,2.73,-0.652,-0.0941,1.09,0.905,-0.18,2.02,-0.153,2.03
CATACAGTGTCAGCTAGGCCAGAGTAGGGACGGC,-0.0696,0.608,0.171,-0.0038,-0.0558,-0.453,-0.457,-0.228,0.038,1.04
CCTCGGAGGACAGAAAGTCAGAGCTGTCCGCTTT,-0.616,-1.05,-1.75,-1.4,-0.952,-0.859,-0.619,-0.54,-0.769,0.221
TCTTGAAGATCAACAGGAGGTTAAGAAAGATCGA,1.18,0.0291,0.0497,0.387,0.165,0.962,-0.127,1.25,0.0716,0.816
TAGGCTAGGTCATGGGCCAGTATACCACGCGAAC,2,3.61,1.69,-0.653,3.07,1.42,-0.616,2.78,0.534,4.04
CTCGAAAGGTCCGTTGAGGTGAGTATACGGATAA,-0.499,0.457,0.113,-0.18,-0.594,0.156,-0.14,0.322,-0.439,1.12
ATCGAAAGGTCGAAGCTGAGTATACCCACCCGAA,0.112,1.14,0.883,-0.0386,1.49,2.27,0.151,3.14,0.371,3.63
TTACCAAGGTGAAAGGTCGTTGACGCACGCCTTG,2.81,4.77,0.591,0.0484,2.15,4.13,0.552,5.9,-0.179,3.21
TCTAGCAGGCCAGTGGGTCACTCAAGAGGTACGG,2.62,3.66,-0.249,-0.535,-0.0883,0.324,-0.497,1.16,-0.945,1.48
TCGAGTAGGTTAGTCCGGGCATTCAGCCAACATA,1.83,1.17,-0.501,-0.393,-0.627,-0.337,-0.362,-0.0826,-1.14,0.232
CGTCCAAGGTCTTAGGAGGTCAGTGAAGACAGAT,0.587,1.31,-0.3,-0.454,1.17,3.07,0.796,2.15,-0.152,2.46
CGAACTAGGTCAAGGACAGTGACTCTCCGCACGC,8.38,8.3,1.83,0.467,1.66,1.37,-0.264,2.54,0.541,3.95
ATACCGAGGTGATCGTGAGGTCGTTGATACTAAC,0.567,1.31,0.104,1,0.847,3.62,1.35,2.39,-0.522,1.4

Sequence,PBM binding z-score [1],PBM binding z-score [2],PBM binding z-score [3],PBM binding z-score [4],PBM binding z-score [5],PBM binding z-score [6],PBM binding z-score [7],PBM binding z-score [8],PBM binding z-score [9],PBM binding z-score [10]
TCTCGGAGGATACGAAGGTCAGAGCTTTCCAGAG,1.14,0.245,-1.41,-1.19,0.218,1.09,-0.447,1.64,-0.378,2.33
CAAACTAAGTCAAGAGGTCAAAGTCCGCTTCCCG,2.44,3.45,0.624,0.834,4.63,5.85,2.97,6.57,2,4.35
TCTATTAGTTGAAGGGCAACCGTCGAGTCCGTTT,2.35,0.992,0.699,1.21,0.883,0.735,0.911,0.24,1.09,1.63
CCGTACGGGTCACTCCAGGTTATAGCATCGGAGT,1.15,2.49,-0.309,-1.04,1.42,5.22,0.156,3.89,-0.104,3.64
ACTAGTTGGTCAGCTGAGGTCACAGACAATTCGG,1.59,2.68,0.63,0.453,2.49,5.14,1.43,4.65,0.482,3.48
AGATCGAGGGCAATGAGTTGATAGCACGGGTGGC,2.97,2.42,0.184,-0.0429,0.453,1.53,3.29,0.437,0.369,2.12
AATACTGGGTCATCGTAGGCCAGAGTACGCACAG,6.46,6.97,1.65,2.15,1.67,2.44,0.428,2.35,0.903,3.49
TCTCTGAGGACACGAAGGTCAGAGCTTTCCAGAG,1.47,1.68,0.539,-0.166,0.898,2.18,1.25,2.04,-0.145,3.29
TCTTGTAGATCGAGCAGGTTAAGAAAGCCTGAGT,1.19,-0.156,0.439,0.279,0.237,0.342,-0.0974,0.496,-0.293,-0.102
GCTGCTAGGTCAGGTTGGTCAGCAAACGGGTACG,2.74,2.2,-0.864,-0.495,0.7,0.33,-0.684,0.7,-0.687,3.25
AGTCAAAGTTCACTAGGTAACGTGAGATTCAGCT,2.52,4.98,1.48,1.01,2.06,3.61,1.97,2.87,0.41,4.72
CCGAGTAGGTTATGGGGCATTCAAGCAACGGTGA,3.32,3.2,-0.98,0.0415,1.36,-0.0285,-0.292,0.26,-0.114,1.08
TCTAGTTGGTCACGGAGGTGACACACGACGGGTA,2.02,3.37,1.22,0.542,1.15,0.71,-0.119,0.781,0.338,1.82
ACTATTAGTTGAGAGGAGGGCAACCGATAGGTTG,0.402,0.862,0.559,0.202,0.333,0.447,0.403,0.168,0.97,0.991
AGTCTAAGTTCATCTAGGTAACGTAAGATATGCT,0.694,2.11,1.22,1.39,1.48,4.78,8.13,2.24,0.123,3.55
TCTTGTAGATCAGCAGGTTATGAAAGCTGGCCAA,1.43,0.523,-0.144,0.592,-0.672,0.11,-0.253,0.383,-0.663,0.164
TAGCCTAGGTCATTGGCCCAGTATAGTACGCATC,1.34,3.13,0.481,-0.598,1.5,1.71,-0.0601,2.29,-0.585,3.67
TCATATGGGTAAATGCTAGGTGAAAGTCCGATCT,2.91,2.07,0.703,0.469,-0.0354,0.217,-0.0586,0.519,-0.166,0.208
TCTATTTGGTCACGGAGGTCACACACGACGGGTA,2.53,4.35,4.5,3.22,3.91,4.86,2.58,4.88,2.06,4.21
TGACAAAGTTCAAAGGTAACGTAAGTATCCACAC,-0.278,2.4,1.51,0.842,2.31,5.44,2.44,6.2,1.36,5.01
AATACAGGGTCATCGTAGGCCATAGTACGCACAG,3,4.39,3,2.05,3.8,5.45,0.773,5.17,0.832,4.27
ACTCGCAGGCCAAGGGTCACTCAAGATTAGTCCG,0.79,2.88,-0.175,0.18,2.03,3.45,-0.231,4.23,0.673,3.6
CCTAGTTGGTCAGGAGGTCACAGACCGGATATGA,1.33,3.88,0.154,0.248,3.25,4.28,1.01,4.9,1.4,3.79
CGAACTATGTCATTGACAGGACAGTGAATAGTAA,3.29,2.17,0.536,1.15,0.302,0.0899,0.452,0.317,0.439,0.614
